Reference: PubChem BioAssay (NCATS)
Records with an inconclusive call do not appear. A call without a number means that no potency is given here. Active and inactive are the calls of the source. The call rests on the fitted dose curve; in most records, active means well fitted inhibition curve with a large enough effect; inconclusive means small, poorly fitted or top-dose-only effect; inactive means no such curve, though single readings can be large or run the other way.
Potency means the concentration at half of the fitted maximal effect.

Assay: BET inhibitor-based combinations targeting novel dependencies in MECOM-rearranged (r) AML: HNT-34 cell line (AID 2202234); further: nearly all actives have a fitted effect of over 35% in size
Settings: HNT-34 AML viability, CellTiter-Glo luminescence, 48 h; series mostly up to 46 µM
How it was run: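 Each compound is tested in an 11-point concentration series against 500 seeded cells/well for 48 hr. The luminescent viability signal is normalized to DMSO and blank wells, then reduced to AUC and a cell-line-centred Z-AUC.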
For `CC(C)(C)C(=O)Oc1ccc(S(=O)(=O)Nc2ccccc2C(=O)NCC(=O)O)cc1`, the Potency was “inactive”. With `COc1ccc(Cc2nccc3cc(OC)c(OC)cc23)cc1OC` the Potency was 5.9 µM (active). In the case of `CC(C)COCC(CN(Cc1ccccc1)c1ccccc1)N1CCCC1` (stereo not given), the Potency is reported as 16.6 µM (active). With `Cc1cc(C)c(/C=C2\C(=O)Nc3ccccc32)[nH]1` the Potency was 0.296 µM (active). With `NCCc1cnc[nH]1` the Potency was “inactive”. With `CCN1/C(=C/C(C)=O)Sc2ccc(OC)cc21` the Potency was 18.6 µM (active). For `Nc1nc2c(ncn2COCCO)c(=O)[nH]1`, the Potency was “inactive”. For `NS(=O)(=O)c1cc2c(cc1Cl)NCNS2(=O)=O`, the Potency was “inactive”. In the case of `COc1ccc([C@@H]2Sc3ccccc3N(CCN(C)C)C(=O)[C@@H]2OC(C)=O)cc1`, the Potency is reported as “inactive”. For `C[C@H](Cc1ccc(O)c(O)c1)[C@@H](C)Cc1ccc(O)c(O)c1`, the Potency was 8.33 µM (active).
